# PubChem BioAssay (NCI)
# This is part of a sample that, as a whole, favours compounds with a hit. Of some 83,000 tested, about 20% had one in any assay.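 The endpoint reported here, percent growth, reads 100 for growth as untreated, 0 for no net growth and -100 for all cells dead.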 Unmarked numbers belong to inactive results. Active and inactive are the calls of the source. Rule for the calls: active = growth percent below 10; inactive = the rest.
# Tested on: HL-60(TB) leukemia
# Assay: NCI-60 one-dose screen, 48 h (100 = growth as untreated, 0 = no growth, -100 = all killed)
# Conditions: 10 µM unless noted
row,Compound,growth
1,CC(C)CSc1nc(NN)c(C#N)c(-c2ccccc2)n1,106%
2,ONc1nc(NO)c2[nH]cnc2n1,15.1%
3,COc1ccc(/C=N/C2=C(C#N)C(c3ccccc3)c3c(ccc4ccccc34)O2)cc1 (stereo not given),-18.1% (active)
4,Cc1ccccc1C(=O)c1ccccc1C(=O)O,106%
5,Cc1cc(C(=O)Nc2ccc3cc(CN4CCOCC4)ccc3n2)c(C)n1-c1ccccc1,14.5%
6,Cc1ccc(-c2cc3c(cc2O)C2CCCCC2(N2CCOCC2)O3)cc1 (stereo not given),96.1%
7,CC(C)C[C@H](NC(=O)[C@H](Cc1ccccc1)n1ccc(N2CCCCC2)cc1=O)B(O)O,1.9% (active)
8,O=c1oc2ccc(Cl)cc2c(=O)n1-c1ccc(I)cc1F,-46.3% (active)
9,Cc1ccc(NS(=O)(=O)c2ccc(-c3cnc(C4CC4)o3)cc2)cc1C,-1.17% (active)
10,O=C1C(Nc2ccc(Cl)cc2)=C(I)C(=O)c2ncccc21,-45.8% (active)
11,COc1ccc(-c2nn(-c3ccccc3)cc2/C=C/C(=O)OCc2cn(-c3ccc(F)c(Cl)c3)nn2)cc1,83.3%
12,COCCc1n(Cc2ccc3ccccc3c2)c2ccccc2[n+]1Cc1ccc2ccccc2c1,-62.4% (active)
13,CN(C)CCOc1cccc(NC2=C(Cl)C(=O)C(Nc3cccc(OCCN(C)C)c3)=C(Cl)C2=O)c1,-51% (active)
14,Cc1cc2c(cc1C)NC1=C(N2)OC(c2c3ccccc3cc3ccccc23)C1=O (stereo not given),2.98% (active)
15,CCc1ccc2c(c1)N(CCO)C1=C(C(=O)OC1)C2c1cccc(Br)c1 (stereo not given),-9.76% (active)
16,C/C(=C(\c1ccc(OCCN2CCCCCC2)cc1)c1ccc(OC(=O)c2ccccc2)cc1)c1ccc(Cl)cc1,13.8%
17,Cc1ccc(C(=O)c2oc3ccc4c(C)cc(=O)oc4c3c2C)cc1,7.9% (active)
18,COc1ccc(S(=O)(=O)N2CCCCC2)cc1NC(=O)c1[nH]c(C)c2c1CCCCC2=O,-10.9% (active)
19,CCCCC#Cc1c(I)n(C2OC(CO[Si](C)(C)C(C)(C)C)C3OC(C)(C)OC32)c(=O)n(C(=O)c2ccccc2)c1=O (stereo not given),20.4%
20,COC(=O)OC1C(O[C@H]2C[C@H]3[C@@H]4CC=C5C[C@@H](O)CC[C@]5(C)[C@H]4CC[C@]3(C)[C@H]2[C@H](C)C(=O)CCC(C)C)OCC(O)C1OC1OCC(O)C(O)C1OC(=O)c1ccc(OC)cc1 (stereo not given in full),-22.3% (active)

row,Compound,growth
1,CCCCCCCC/C=C/CCCCCCCC1=NC(C)(C)CN1c1ccccc1,70%
2,CCOC(=O)[C@@H]1CCCN(S(=O)(=O)c2ccc(S(=O)(=O)N(CC)CC)c(F)c2)C1,81.4%
3,Clc1ccc(/C=C/c2ccccn2)cc1,99.4%
4,Cc1cc(N2CCSCC2)nc(NC2CCCC(Nc3ccnc4cc(Cl)ccc34)C2)n1 (stereo not given),-68.7% (active)
5,CCN(CC)CCOC(=O)c1cc(OCc2ccccc2)c(OCc2ccccc2)c(OCc2ccccc2)c1,59.6%
6,O=C(/C=C/C12c3ccccc3C(c3ccccc31)C1C(=O)NC(=O)C12)c1ccc(I)cc1 (stereo not given),6.86% (active)
7,O=C(CCCCC(=O)Oc1c(Cl)cc(Cl)cc1[N+](=O)[O-])Oc1c(Cl)cc(Cl)cc1[N+](=O)[O-],81.9%
8,CCCS(=O)(=O)c1nc(NC2CC2)cc(-c2ccc3c(ccn3C3CC(C)(C)NC(C)(C)C3)c2)n1,-61.7% (active)
9,COc1cc(Nc2ncccc2C(=O)Nc2nc3ccc(F)cc3s2)cc(OC)c1OC,136%
10,CCCOc1ccc2nc(NC(=O)OC)[nH]c2c1,3.05% (active)
11,CC(C)NS(=O)(=O)c1cccc(-c2ccc3c(=O)n(CCCN)c4c(c3c2)C(=O)c2ccccc2-4)c1,125%
12,O=C1CCCCCCCCC(O)C(O)CCCC(c2cccs2)O1 (stereo not given),77.9%
13,COc1ccc(/C=C/C(=O)c2cc3c(N)c(C(=O)Nc4ccccc4C)sc3nc2C)cc1,10.7%
14,Nc1n[nH]c2ccc([C@@H]3Nc4cc5[nH]ncc5cc4[C@H]4C5CCC(C5)[C@@H]34)cc12 (stereo not given in full),-8.95% (active)
15,O=C(NCCOCCOCCNc1cccc2c1C(=O)N(C1CCCNC1=O)C2=O)c1cc2c(o1)C(=O)c1ccccc1C2=O (stereo not given),-1.81% (active)
16,O=C(CCc1nnc2sc(-c3cc(O)c(O)c(O)c3)nn12)c1nc2ccccc2[nH]1,100%
17,CCOC(=O)/C(=C\c1ccc2ccccc2c1)P(=O)(OCC)OCC,8.83% (active)
18,O=C(CN(C(=O)Cn1c(=O)n2nnnc2c2ccccc21)c1ccccc1C(F)(F)F)Nc1ccc(C(F)(F)F)cc1,101%
19,CCN(CC)CCOc1nc2c3ccc(Cl)cc3nn2c2ccccc12,19.5%
20,CCOC(=O)C(=CNc1ccccc1Cl)C(=O)OCC,86.4%
